Source: PubChem BioAssay
Shown are actives, neighbours in structure and some others; about 3% of the full set was active somewhere.
Nrf2 ARE act: Nrf2 pathway activation; AREc32 ARE-luciferase reporter (MCF7-derived line), luminescence, 24 h; Potency, µM (doses to about 46.1 µM), for the others: at the top dose activation, actives largely listed as activators; 410,000 tested, 0.31% active; AID 624171; also: potency is read from the fitted curve at half-maximal effect; % of control where 0% means no effect; nearly all actives have a fitted effect of over 65% in size
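AREc32 cells carrying an ARE-driven firefly luciferase reporter were seeded at 1000 cells/well in OPTI-MEM with 5% FBS, then exposed to compound for 24 hr at 37 deg C. Luminescence was read with Steady-Glo after 30 min at RT.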
GRP78 ERSR act: ER stress response induction in glioma; Potency, µM, for the others: top-dose activation, hits mostly activators; U87-MG GRP78 promoter luciferase reporter, 16 h; 420,000 tested, 0.02% active; also: potency is read from the fitted curve at half-maximal effect; series mostly up to about 76 µM; % of control where 0% means no effect; nearly all actives have a fitted effect of over 35% in size
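Stably transfected U87-MG glioma cells carrying a GRP78-based luciferase sensor; 16 h compound incubation. Luminescence end-point read 10 min after Bright-Glo addition at room temperature.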
DRD3 agonist: activates the human D3 dopamine receptor; max activation, %; P35462; D3R DiscoveRx beta-arrestin cells, luminescence, 90 min; 410,000 tested, 0.58% active; in the data active = max activation above about 30%; also: 0% is about no effect
Target sequence (P35462 whole entry, looked up): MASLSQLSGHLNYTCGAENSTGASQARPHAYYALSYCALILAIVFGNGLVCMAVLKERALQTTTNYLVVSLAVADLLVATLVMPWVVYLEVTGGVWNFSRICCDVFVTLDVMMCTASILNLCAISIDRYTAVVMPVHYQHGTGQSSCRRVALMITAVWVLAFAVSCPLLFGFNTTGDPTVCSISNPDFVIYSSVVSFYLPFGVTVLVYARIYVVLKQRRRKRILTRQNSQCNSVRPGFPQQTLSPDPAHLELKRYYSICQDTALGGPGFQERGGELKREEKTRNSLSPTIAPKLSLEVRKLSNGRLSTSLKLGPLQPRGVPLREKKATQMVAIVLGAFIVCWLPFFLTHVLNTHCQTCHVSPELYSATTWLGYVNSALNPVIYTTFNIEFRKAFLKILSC
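Agonist mode: compounds and dopamine controls were applied to plated cells for 90 min at 37 degrees C after an overnight attachment at 1500 cells/well. Luminescent read-out followed 30 - 60 minutes at room temperature with DiscoveRx detection reagent.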
D3 antag: D3 dopamine receptor (human) antagonism. 360,000 tested, 2.5% active. P35462. max response, negative = inhibition, %. AID 652054. D3R cells, DiscoveRx beta-arrestin luminescence, antagonist mode; active compounds read low; in the data active = max response below about -50%; inconclusive = no clear call, values can overlap the other calls; also: % is scaled to controls: 0 for no effect and ±100 for the full control effect
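Cells plated overnight at 1500 cells/well, then exposed to library compounds with dopamine controls for 90 minutes at 37 degrees C. DiscoveRx reagent added for 30–60 minutes at room temperature; luminescence read, quantitative HTS format.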
An asterisk follows results filed as active; u = inconclusive; x = no result shown; [ ] = remark or other dose. Unless noted, calls follow the shape of the dose curve; as a rule, active = well fitted curve in the direction sought with a large enough effect; inconclusive = small, poorly fitted or top-dose-only effect, or another doubt; inactive = no such curve, though single readings can be large; an effect the other way counts as inactive or inconclusive.

SMILES	Nrf2 ARE act	GRP78 ERSR act	DRD3 agonist	D3 antag
COc1ccc(NC(=O)CN(C)CC(=O)N2CCCCCC2)cc1	0.5%	0.1%	1.3	-64.8*
Cc1c(C(=O)N2CCCC(C(F)(F)F)C2)oc2ccccc12 (centres undefined)	-0.4%	2.1%	-12.1	9.1
COCc1c(C(=O)N2CCN(C3CCCCC3)CC2)cnn1-c1ncc(C)c(-c2cccs2)n1	x	-0.9%	x	x
C=CS(=O)(=O)c1ccc(Oc2ccc(S(=O)(=O)C=C)cc2)cc1	-2.0%	-13.8%	-31.9	-91.4*
CC1CCN(S(=O)(=O)c2ccc3c(c2)C(Cl)(Cl)C(=O)N3)CC1	u	5.4%	-6.1	-70.4*
O=C(O)C1CC(=O)N(Cc2ccc3c(c2)OCO3)C1 (centres undefined)	-0.6%	-2.9%	-14.2	-106.0*
Cn1c(=O)cc(OCCCC(=O)NCCN2CCN(c3ccccc3F)CC2)c2ccccc21	7.1%	-1.3%	39.4*	u
CCOC(=O)N1CC=C2C(C#N)=C(N)C(C#N)(C#N)[C@H](c3ccc(OCC)c(OCC)c3)[C@H]2C1	3.1%	-0.7%	1.3	8.1
CC1(C)COC2(OC1)C(=O)N(CN1CCOCC1)c1ccccc12	2.4%	1.4%	2.3	4.2
O=C(NCCOCCO)C(=O)Nc1c2c(nn1-c1ccc(F)cc1)CSC2	-1.7%	-2.3%	-5.0	x
O=[N+]([O-])c1cc(CN2CCN(c3ccccc3)CC2)c(O)c2ncccc12	-1.2%[9.22 µM]	-3.4%	-43.2	-109.1*
CO[C@H]1[C@H](NC(=O)c2ccco2)c2ccccc2C12CCN(Cc1cnc(N(C)C)s1)CC2	x	-4.5%	x	x
O=C(/C=C/c1ccc(Br)o1)Nc1nccs1	6.31µM*	3.5%	-2.6	2.8
CCC1Nc2ncnc(N3CCOCC3)c2N(Cc2ccc(C)cc2)C1=O (centres undefined)	-0.3%	-3.4%	6.0	-2.5
O=C(N/N=C/c1ccccc1)c1ccco1	4.4%	-2.9%	0.8	22.7
CO/N=C(\C(=O)N[C@@H]1C(=O)N2C(C(=O)O)=C(CSc3nc(=O)c(O)nn3C)CS[C@H]12)c1csc(N)n1	x	x	-11.2	x
O=C(Nc1cccc(F)c1F)C1CCN(c2ncccn2)CC1	0.2%	-1.6%	0.4	x
CCOC(=O)C1=C(O)c2ccccc2C(=O)/C1=C\c1ccc(CC)cc1	22.5%	u	-38.9	-69.9*
COc1ccccc1N1CCN(Cc2cc(=O)oc3ccccc23)CC1	3.4%	-1.7%	5.5	6.2
COC(=O)[C@@H]1CCCN1C(=O)c1c(OC)cc(=O)n2c1CCN(Cc1ccc3c(c1)OCCO3)CC2	x	1.1%	x	x
COC(=O)c1ccccc1-c1cc(C)cc2c1OC(CNC(=O)C1CCCO1)C2 (centres undefined)	x	6.9%	x	x
COc1ccc(N(Cc2cccs2)C(=O)c2ccccc2C)cc1	0.7%	-2.1%	-21.7	x
COc1ccc(-n2c(=O)c3sc4ccccc4c3n(Cc3ccccc3)c2=O)cc1	-0.6%	-2.1%	6.5	x
Cc1ccccc1N1CCN(C2CCCN(C(=O)CCC3(C)CC3)C2)CC1 (centres undefined)	5.1%	-0.2%	-7.0	-64.4*
Cc1ccccc1C1(CC(=O)N2CCCC2c2nccs2)CC(=O)N(C2CCCC2)C1=O (centres undefined)	x	-4.6%	x	x
SMILES	Nrf2 ARE act	GRP78 ERSR act	DRD3 agonist	D3 antag
CCn1c(N2CCN(S(=O)(=O)c3ccc(Cl)cc3)CC2)nc2ccccc21	0.7%	-7.4%	43.6*	13.4
OC(CNCc1ccccc1)c1ccccc1 (centres undefined)	-1.3%	-5.0%	-18.1	9.5
C[C@H](CO)N1C[C@H](C)[C@@H](CN(C)C(=O)Nc2ccccc2)Oc2ccc(NS(=O)(=O)c3ccc(F)cc3)cc2C1=O	-1.3%	1.6%	37.3*	13.0
C=CCc1ccc(OCC(O)CN2CCN(c3ccccc3OC)CC2)c(OC)c1 (centres undefined)	-0.5%	0.4%	-9.3	-103.0*
FC(F)(F)c1nnc(-c2ccccc2)nc1Sc1ccc(Cl)cc1	-1.0%	-2.8%	-9.0	-93.1*
COc1ccc(/C=C/C(=O)c2ccc3c(c2)OCCO3)cc1[N+](=O)[O-]	u	u	-1.0	-51.1*
O=C(c1ccccc1)N(Cc1ccccc1)c1ccccn1	-0.2%	0.7%	-9.1	-29.8
CCOc1ccc(N(CC(=O)Nc2ccc(C)c(C)c2)S(=O)(=O)c2c(C)noc2C)cc1	-0.3%	-5.1%	-12.9	-65.7*
O=C(Nc1nccs1)[C@@H]1CC=C[C@@H]2CCN(C3CC3)C(=O)[C@@H]21	x	-2.1%	x	x
COc1ccccc1C(=O)NC1CC2CCC(C1)N2Cc1ccccc1 (centres undefined)	-0.6%	-2.4%	-16.7	-95.2*
COc1ccccc1C(CNC(=O)COc1cc(C)ccc1Cl)N1CCCC1 (centres undefined)	0.2%	-2.3%	-13.5	2.0
Cc1ccccc1C(=O)Nc1ccc(C(=O)N2CCCC(O)c3cc(Cl)ccc32)c(C)c1 (centres undefined)	x	-1.0%	2.6	x
COc1ccccc1NC(CC(=O)c1ccccc1)C(=O)OCC(=O)c1ccc(Br)cc1 (centres undefined)	22.4µM*	-4.5%	3.2	10.1
Cc1ccc(CN2CCN(Cc3cccc(-n4cccn4)c3)CC2CCO)cc1 (centres undefined)	-0.2%	-4.8%	-16.2	-52.9*
COC(=O)[C@@H]1CCCN1S(=O)(=O)Cc1ccccc1	x	-3.0%	x	x
Cc1ccc(S(=O)(=O)NCc2ccccc2)cc1	0.1%	5.3%	9.3	9.6
Cc1c(C(=O)N2CCOc3ccccc3C2)sc2ncnc(NCCCN3CCOCC3)c12	x	-3.3%	x	x
O=C(CCc1ccccc1)NC(NC(=S)Nc1cccc(Cl)c1)C(Cl)(Cl)Cl (centres undefined)	0.5%	-1.0%	-28.4	-28.8
CC(=O)c1c(C)n([O-])c2cc(C)ccc2[n+]1=O	0.0%	-4.5%	-3.4	-51.0*
O=C(N/N=C/c1cc([N+](=O)[O-])ccc1O)C(O)(c1ccccc1)c1ccccc1	-1.0%	-2.5%	-22.7	-55.5*
Cc1ccc(OCC(=O)NCCN2CCCC2)cc1	0.3%	-3.7%	-1.2	-20.8
O=C(COc1ccccc1F)Nc1ccc2nc(SCC(=O)N3CCCC3)sc2c1	7.5%	-3.0%	-11.8	x
Cc1ccc(NC(=O)c2sc3nc(C)cc(C)c3c2N)cc1	4.6%	-5.5%	-7.1	-11.0
CCCCn1nnnc1C(CCc1ccccc1)N1CCN(C/C=C/c2ccccc2)CC1 (centres undefined)	3.1%	-2.0%	-13.4	-57.8*
Cc1cc(OC(=O)c2ccccc2Cl)cc(=O)n1C	-2.2%	4.8%	35.4*	85.7
SMILES	Nrf2 ARE act	GRP78 ERSR act	DRD3 agonist	D3 antag
O=C(CSc1ccncc1)NCC1Cc2cccc(-c3cncnc3)c2O1 (centres undefined)	x	-3.2%	x	x
Cc1n[nH]c(=S)n1/N=C/c1ccccc1OCc1ccc(Cl)cc1Cl	9.5%	-9.7%	30.8*	21.2
CCCCCCC1CCC(C(=O)Nn2c(C)nc3ccccc3c2=O)CC1 (centres undefined)	-0.7%	-4.0%	30.4*	18.2
S=c1[nH]ncn1/N=C/c1ccc(Br)cc1	5.7%	5.7%	-9.6	-108.8*
CCc1ccc(N2CC(C(=O)N/N=C/c3cc([N+](=O)[O-])ccc3O)CC2=O)cc1 (centres undefined)	-0.6%	-3.8%	-12.5	-62.9*
O=C1N(CN2CCN(c3cccc(Cl)c3)CC2)c2ccccc2C12OCCCO2	2.7%	-1.9%	-30.3	-83.5*
CSc1nnc(N2C(=O)C(O)=C(C(=O)c3ccco3)C2c2ccccc2F)s1 (centres undefined)	14.1µM*	1.4%	-4.0	1.6
Cc1ccc(OCCNCc2ccccc2)c(C)c1	6.5%	-1.4%	-10.4	-69.9*
